Bioassay records deposited in PubChem BioAssay by National Center for Advancing Translational Sciences (NCATS).
FMDV antiviral: High Throughput Screening for Foot and Mouth Disease Virus Antivirals. FMDV antiviral cell-based qHTS. 1.2% of 410,000 active. Potency, µM (doses to about 57.9 µM), usual class: inhibitors; calls by dose curve; tested in HEK293T cells; note: read-out not given here; nearly all actives have a fitted effect of over 45% in size
Vaccinia Venus: qHTS for Stage-Specific Inhibitors of Vaccinia Orthopoxvirus: Venus Reporter Primary qHTS | Vaccinia virus Venus reporter expression, fluorescence | Potency, µM (doses to about 36.5 µM), most hits filed as inhibitors | 0.46% of 330,000 active | AID 720580, 2013; calls by dose curve; tested in A549 cells; note: nearly all actives have a fitted effect of over 30% in size
HCV inh: qHTS Assay for Inhibitors of Hepatitis C Virus (HCV); Huh7.5.1 HCVcc-Cre infection, luciferase reporter, 44 h; Potency, µM (highest dose often 41.8 µM), most hits filed as inhibitors; 3.4% of 340,000 active
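Reporter virus HCVcc-Cre (~0.5 moi) infects cells exposed to compound; seeding density 1,000 cells/well with 4 h settling beforehand. Luminescence, 15 sec read, taken 44 h post-infection following a 15 min RT substrate incubation.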
HCMV inh: qHTS Assay for inhibitors of the human cytomegalovirus (HCMV); 4.5% of 410,000 active; HFF cells, HCMV-luciferase reporter, 72 h; active compounds read low; activity change, negative = inhibition, % at 57.5 µM; in the data active = activity change below about -60%; inconclusive = no clear call, values can overlap the other calls; inactive = above about -39%
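After 16 h attachment at 37C, HFF cells received test compound and HCMV-luciferase (1 PFU/cell); reporter luminescence read 72 h later, data normalized against buffer-only and known inhibitor Salinomycin.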
Vaccinia mCherry: qHTS for Stage-Specific Inhibitors of Vaccinia Orthopoxvirus: mCherry Reporter Primary qHTS; Vaccinia virus mCherry reporter infection, fluorescence; Potency, µM (highest dose often 36.5 µM), actives largely listed as inhibitors; 0.63% of 310,000 active; AID 720579, 2013; calls by dose curve; tested in A549 cells; note: nearly all actives have a fitted effect of over 35% in size
Sm TGR block: qHTS Assay for the Inhibitors of Schistosoma Mansoni Peroxiredoxins; Schistosoma mansoni thioredoxin glutathione reductase (TGR), Q962Y6; purified TGR, DTNB reduction, TNB absorbance 405 nm; Potency, µM (titrated, usually from 114 µM), usual class: inhibitors; 3% of 360,000 active; AID 485364, 2010; note: nearly all actives have a fitted effect of over 60% in size
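First, TGR (20 nM dispensed) and NADPH were mixed with compound. Second, a 15 min room-temperature incubation followed. Third, further NADPH and then DTNB were added to start the reaction. Finally, TNB absorbance was monitored kinetically.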
Hits are given with their value; 0 = inactive; ? = inconclusive; - = not tested or not shown; [ ] = remark or other dose. Compounds with a hit are over-represented: about 9.3% of the library has one in this group of screens. Unless noted, calls come from the whole dose curve; as a rule, active = well fitted curve in the direction sought with a large enough effect; inconclusive = small, poorly fitted or top-dose-only effect, or another doubt; inactive = no such curve, though single readings can be large; an effect the other way counts as inactive or inconclusive.

SMILES	FMDV antiviral	Vaccinia Venus	HCV inh	HCMV inh	Vaccinia mCherry	Sm TGR block
CCOc1ccc(/C=N/OCC(=O)NCc2ccc3c(c2)OCO3)cc1OC	?	0	?	0	0	0
COc1ccc(C(=O)NC(=S)Nc2ccc(N3CCCC3)cc2)cc1	0	0	0	?	0	0
Cc1ccc(-n2nc3c(N4CCC(C(=O)NCCc5ccccc5)CC4)nnc(C)c3c2C)cc1	?	11.2µM	-	0	10µM	0
COc1ccccc1N(CC(O)COc1c(C)cc(C)cc1C)S(=O)(=O)c1ccccc1 (stereo unspecified)	?	0	?	0	0	0
Cc1ccc(-n2nnc(-c3nsc(NC(=O)c4ccccc4)n3)c2C)cc1	0	0	-	0	0	0
COc1ccc2c(c1)C(n1ccc3ccccc31)C(=O)N2Cc1ccc(C(F)(F)F)cc1 (stereo unspecified)	-	-	-	0	-	-
CCCn1c(=N)c(C(=O)NC(C)c2ccccc2)cc2c(=O)n3ccccc3nc21 (stereo unspecified)	0	0	-	0	?	0
CC(=O)c1ccc(NS(=O)(=O)c2ccccc2)cc1	0	-	0	?	-	0
COc1ccc2nc(NC(=O)C3CCN(S(=O)(=O)c4cccs4)CC3)sc2c1	14µM	?	10µM	-97	?	0
C=CCN(CC=C)C(=O)c1cc2ccccc2c(=O)o1	0	0	0	-63	0	0
O=C1[C@@H]2[C@H](C(=O)N1C[C@@H](COCc1ccccc1)Oc1cccc3c1S(=O)(=O)N(CCc1ccc(F)cc1)C[C@H](COCc1ccccc1)O3)[C@@H]1C=C[C@H]2C1	-	-	-	0	-	-
Nc1c(C(=O)Nc2ccc(OC(F)(F)F)cc2)sc2nc3c(cc12)N1CCC3CC1	25µM	?	-	-78	?	0
CCOC(=O)c1ccc(OCC(=O)c2ccc(O)cc2O)cc1	0	0	0	0	0	0
CCN(CC)CCCN(C(=O)c1ccc(Br)cc1)c1nc(-c2ccc(OC)cc2)cs1	0	0	?	0	?	0
CCOC(=O)N1C(=O)[C@](c2ccc(Cl)cc2)(C(C)C)N1C(=O)OCC	28µM	?	0	-90	10µM	18µM
Cc1ccccc1NC(=O)c1ccc(N(Cc2ccccc2)S(C)(=O)=O)cc1	0	0	-	?	0	0
CC(=O)Nc1ccc(S(=O)(=O)NCc2ccc(C)n2C)cc1	0	0	0	0	0	14µM
Cc1cccn2c(=O)c(C(=O)NCc3cccc(F)c3)cnc12	0	?	-	0	?	0
Cc1cnc(NC(=O)c2sc(Nc3ccccc3)nc2N)o1	0	-	?	0	-	0
CNc1ncnc(Sc2ccc(Cl)cc2)c1[N+](=O)[O-]	?	0	?	0	0	0.56µM
Cc1[nH]c2ccccc2c1C(=O)C(=O)N1c2ccccc2CC1C (stereo unspecified)	?	?	?	-61.8	?	?
CCCCCCNC(=O)CNC(=S)N(Cc1cccs1)C1CCCCC1	0	-	10µM	0	-	0
COP(=O)(OC)c1ccc(NCc2cc(O)ccc2O)cc1	0	0	0	?	0	-
C[C@H](CO)N1C[C@H](C)[C@@H](CN(C)CC2CCCCC2)Oc2c(NC(=O)Cc3ccccc3)cccc2C1=O	0	10µM	?	0	?	-
COc1ccc2nc(NC(=O)c3ccc(S(=O)(=O)N4CCCC(C)C4)cc3)sc2c1 (stereo unspecified)	0	0	-	0	0	0
SMILES	FMDV antiviral	Vaccinia Venus	HCV inh	HCMV inh	Vaccinia mCherry	Sm TGR block
COc1ccccc1NC(=O)c1ccc(S(=O)(=O)N(C)c2ccccc2)cc1	?	0	0	?	0	0
CCOc1cc(CNC(=O)CSc2n[nH]c(-c3ccccc3)n2)cc(OCC)c1OCC	0	0	-	0	0	0
COc1ccc(N2CCN(C(c3ccccc3OC)c3nnnn3Cc3ccco3)CC2)cc1 (stereo unspecified)	0	0	0	0	0	0
CC(C)n1c(CN(C)Cc2ccccc2)nc2c1c(=O)n(C)c(=O)n2C	18µM	0	?	-89	0	0
CCn1cc([N+](=O)[O-])c(C(=O)N2N=C(c3ccc4ccccc4c3)CC2c2cc(Br)ccc2O)n1 (stereo unspecified)	0	?	?	-	14µM	0
CCOc1cc(C=C2C(=O)NC(=O)NC2=O)ccc1OCC(=O)N1CCOCC1	0	0	0	0	0	?
CNC(=O)c1c(NC(=O)c2ccc3ncsc3c2)sc(C)c1C	0	0	0	0	0	0
CCN(CC)c1cc(CS(=O)c2ccccc2)nc(-c2ccccc2)n1 (stereo unspecified)	0	0	?	-60.7	0	-
Cc1ccccc1NS(=O)(=O)c1ccc(C(=O)N2CCC2)cc1	0	0	0	0	0	0
